Compound activity (PubChem)
Hits are enriched below; roughly 3.1% of the tested compounds scored in any of these assays.
Mtb BioA inh – blocks M. tuberculosis BioA enzyme activity | inhibition, % at 9.99 µM | purified M. tuberculosis BioA enzyme, plate reader | actives 0.096% (n = 360,000); in the data active = inhibition above about 40%
FadD28 binding – blocks FadD28 binding to the bisubstrate probe; fluorescence polarization; inhibition, % at 12.5 µM; actives 0.22% (n = 360,000); in the data active = inhibition above about 8.5%, passing the limit was not always enough
3CLpro inhibitor – SARS-CoV 3CLpro protease inhibition; recombinant SARS-CoV 3CLpro, quenched FRET peptide cleavage; inhibition, % at 6 µM; actives 0.14% (n = 290,000); in the data active = inhibition above about 12%
Mtb FBA inh – inhibitors of M. tuberculosis fructose-bisphosphate aldolase; P9WQA3; purified M. tuberculosis FBA, fluorescence read-out; inhibition, % at 1 µM; actives 2.3% (n = 360,000)
Target sequence (P9WQA3 whole entry, looked up): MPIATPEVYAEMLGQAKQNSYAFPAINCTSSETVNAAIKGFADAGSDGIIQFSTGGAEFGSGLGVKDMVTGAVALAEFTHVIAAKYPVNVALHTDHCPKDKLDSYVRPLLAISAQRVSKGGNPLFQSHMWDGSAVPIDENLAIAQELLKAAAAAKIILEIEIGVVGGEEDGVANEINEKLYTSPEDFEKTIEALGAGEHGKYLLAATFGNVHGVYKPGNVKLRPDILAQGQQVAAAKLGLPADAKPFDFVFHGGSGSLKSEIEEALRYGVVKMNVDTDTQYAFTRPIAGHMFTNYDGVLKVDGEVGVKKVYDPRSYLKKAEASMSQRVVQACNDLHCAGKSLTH
GDH-TPI counter-1 – inhibits GDH-TPI coupling enzymes, artifact for Mtb FBA screen; actives 1.2% (n = 360,000); inhibition, % at 4.8 µM; GDH-TPI coupled enzyme counterscreen, NADH absorbance; in the data active = inhibition above about 30%
Mtb FBA confirm – confirmation of M. tuberculosis fructose-bisphosphate aldolase inhibitors | shares compounds with Mtb FBA inh | purified M. tuberculosis FBA, fluorescence read-out | inhibition, % at 1 µM | actives 78% (n = 5,600) | AID 651616
GDH-TPI counter-2 – inhibits GDH-TPI coupling enzymes, flagging Mtb FBA hits. GDH-TPI coupled enzyme counterscreen, fluorescence. AID 652141. shares compounds with Mtb FBA inh. inhibition, % at 1 µM. actives 81% (n = 5,600); in the data active = inhibition above about 10%
GDH-TPI dose – counter-screen for M. tuberculosis FBA inhibitors: GDH-TPI dose response | shares compounds with Mtb FBA inh | GDH-TPI coupled enzyme assay, fluorescence, artifact counterscreen | IC50, µM | actives 79% (n = 170) | AID 652145; call rule not given here
Large screens that a line does not name were inactive (follow-up assays come after a bar, where shown). Rule as the data show it, unless noted: active = inhibition above about 27%; inactive = the rest.

Nc1c(C(=O)NCc2ccco2)c2nc3ccccc3nc2n1CCN1CCOCC1	Mtb FBA inh 72 | Mtb FBA confirm 108 | GDH-TPI counter-2 89
O=C(O)CCn1c(CO)nc2ccccc21	none (no result: Mtb BioA inh)
COc1ccccc1/C=N/N=C(/N)N[N+](=O)[O-]	none
O=C(COc1ccc2c3c(c(=O)oc2c1)CCC3)Nc1ccccn1	none
CCCCN(C)Cc1c(C)[nH]c2ccc(OCC)cc2c1=O	Mtb FBA inh 35 | Mtb FBA confirm inactive | GDH-TPI counter-2 inactive
O=C(COc1ccc2c(c1)oc(=O)c1ccccc12)NCC1CCC(C(=O)O)CC1 (configuration not stated)	Mtb FBA inh 34 | Mtb FBA confirm 90 | GDH-TPI counter-2 54
Cn1c(=O)c2nc(-c3ccccc3)c(-c3ccccc3)nc2n(C)c1=O	Mtb FBA inh 44 (no result: Mtb BioA inh, 3CLpro inhibitor) | Mtb FBA confirm 81 | GDH-TPI counter-2 78
O=C(O)COc1ccc(/C=C/c2ccc3cccc([N+](=O)[O-])c3n2)cc1	none
CNc1ccc2ncc(-c3ccccc3NC(C)=O)n2n1	Mtb FBA inh 47 (no result: 3CLpro inhibitor) | Mtb FBA confirm inactive | GDH-TPI counter-2 inactive
CC(=O)Oc1ccc(/C=N\NC(=O)c2cc3c(ccc4ccccc43)o2)cc1	none
C=CCOC(=O)COc1ccc2c(C)c(C)c(=O)oc2c1	Mtb FBA inh 68.0 (no result: Mtb BioA inh) | Mtb FBA confirm inactive | GDH-TPI counter-2 27.9
CO[C@@H]1CN(C)C(=O)c2ccc(NS(C)(=O)=O)cc2OC[C@H](C)N(Cc2cncnc2)C[C@@H]1C	none (no result: FadD28 binding, 3CLpro inhibitor, Mtb FBA inh, GDH-TPI counter-1)
CCN(CC)c1ccc(/C=N/NC(=O)c2ccc([N+](=O)[O-])cc2)cc1	none (no result: Mtb BioA inh)
O=C(C[C@H]1CC[C@@H](NC(=O)C2CCC2)[C@H](CO)O1)Nc1nccs1	none (no result: FadD28 binding, 3CLpro inhibitor, Mtb FBA inh, GDH-TPI counter-1)
Cc1ccc(CN2CCSc3ccc(C(=O)NCc4ccccn4)cc32)cc1	Mtb FBA inh 66 | Mtb FBA confirm 97 | GDH-TPI counter-2 67
CCCOc1c(Br)cc(C2C3=C(CCCC3=O)N(C)C3=C2C(=O)CCC3)cc1OC	Mtb FBA inh 42 (no result: Mtb BioA inh) | Mtb FBA confirm active | GDH-TPI counter-2 active
CO[C@@H]1CN(C)C(=O)c2cc(NC(C)=O)ccc2OC[C@H](C)N(C(=O)c2ccccc2F)C[C@@H]1C	none (no result: FadD28 binding, 3CLpro inhibitor, Mtb FBA inh, GDH-TPI counter-1)
COc1cc(/C=C/c2ccc3cccc(O)c3n2)cc(Br)c1OC	none
Cc1nc(-c2coc3c(CN(C)C)c(O)ccc3c2=O)cs1	Mtb FBA inh 41.9 | Mtb FBA confirm inactive | GDH-TPI counter-2 inactive
CC[C@H]1C(c2ccc(F)cc2)=NN(c2ccccc2)[C@@H]1CO	Mtb FBA inh 30 (no result: 3CLpro inhibitor) | Mtb FBA confirm 65 | GDH-TPI counter-2 63
CC1CCCCN1Cc1c(O)ccc2c(=O)c(-c3ccc(Br)cc3)coc12 (configuration not stated)	Mtb FBA inh 41.6 (no result: Mtb BioA inh) | Mtb FBA confirm active | GDH-TPI counter-2 163.9
CO[C@H]1CN(C)C(=O)c2ccc(NS(=O)(=O)c3ccc(Cl)cc3)cc2OC[C@H](C)N(C(=O)NC(C)C)C[C@@H]1C	none (no result: FadD28 binding, 3CLpro inhibitor, Mtb FBA inh, GDH-TPI counter-1)
CN(C)/C=N/c1nc2nccc(-c3ccccc3)n2n1	Mtb FBA inh 52 | Mtb FBA confirm 132 | GDH-TPI counter-2 106
CCOC(=O)c1[nH]c2ccc(OC)cc2c1NC(=O)CCN1CCSCC1	Mtb FBA inh 71 (no result: Mtb BioA inh) | Mtb FBA confirm 51 | GDH-TPI counter-2 43
CC1CCCN(S(=O)(=O)c2cccc(-c3cn4cccnc4n3)c2)C1 (configuration not stated)	Mtb FBA inh 75.5 | Mtb FBA confirm 122.2 | GDH-TPI counter-2 139.1
COc1ccc(CC(=O)Nc2cccc(-c3nnc(-c4ccco4)o3)c2)cc1	none
CC(C)N(C(=O)[C@H]1C[C@H](CC(=O)NCCCN(C)C)C(=O)N2CCc3c([nH]c4cc(-c5ccco5)ccc34)[C@]12C)C(C)C	none (no result: 3CLpro inhibitor)
COc1ccc(S(=O)(=O)Nc2ccc3c(c2)C(=O)N([C@@H](C)CO)C[C@H](C)[C@H](CN(C)C(=O)NC2CCCCC2)OCCCC[C@H](C)O3)cc1	none (no result: FadD28 binding, 3CLpro inhibitor, Mtb FBA inh, GDH-TPI counter-1)
O=C(NCCCN1CCOCC1)c1ccc2c(c1)N(Cc1cccc(Cl)c1)C(=O)CS2	none (no result: Mtb BioA inh)
Cc1ccc(C=Nc2ccccc2C(N)=O)s1	Mtb FBA inh 58.4 | Mtb FBA confirm 59.5 | GDH-TPI counter-2 50.2
CCN(CC)C(=O)[C@H]1C[C@H](CC(=O)NCc2ccc(OC)c(OC)c2)C(=O)N2CCc3c([nH]c4cc(-c5ccco5)ccc34)[C@]12C	Mtb FBA inh 46 (no result: 3CLpro inhibitor) | Mtb FBA confirm 144 | GDH-TPI counter-2 105
CCN(CC(=O)NCc1ccc(F)cc1)C(=O)/C=C/c1cc(OC)ccc1OC	Mtb FBA inh 45 (no result: Mtb BioA inh) | Mtb FBA confirm active | GDH-TPI counter-2 194
CC(=O)NCCNc1nc2cc(-c3ccc4c(ccn4C)c3)sc2c(=O)n1C	Mtb FBA inh 33 (no result: 3CLpro inhibitor) | Mtb FBA confirm 78 | GDH-TPI counter-2 83
c1ccc2c(NCC3CCCO3)nc(N3CCOCC3)nc2c1 (configuration not stated)	Mtb FBA inh 64 | Mtb FBA confirm 176 | GDH-TPI counter-2 132
COC(=O)COc1ccc2c(-c3ccc(OC)cc3)cc(=O)oc2c1	none
CCCN(CCC)CCNC(=O)c1cc2c(-c3ccccc3F)nn(C)c2s1	Mtb FBA inh 87 (no result: Mtb BioA inh) | Mtb FBA confirm 100 | GDH-TPI counter-2 81
CCCCNC(=O)c1c(N)n(Cc2ccc3c(c2)OCO3)c2nc3ccccc3nc12	Mtb FBA inh 30 | Mtb FBA confirm 65 | GDH-TPI counter-2 55
COc1ccc(CCNC(=O)c2c(N)n(CCN3CCOCC3)c3nc4ccccc4nc23)cc1OC	none
COc1ccc2cc(C(N)=O)c(=Nc3ccccc3)oc2c1	Mtb FBA inh 36 (no result: Mtb BioA inh) | Mtb FBA confirm inactive | GDH-TPI counter-2 inactive | GDH-TPI dose inactive
C[C@@H]1CN([C@H](C)CO)C(=O)c2cc(NC(=O)Nc3cccc4ccccc34)ccc2O[C@@H]1CN(C)Cc1ccc(-c2ccccc2)cc1	none (no result: FadD28 binding, 3CLpro inhibitor, Mtb FBA inh, GDH-TPI counter-1)
CC1CCCCN1Cc1c(O)ccc2c(=O)c(-c3ccc(Cl)cc3)coc12 (configuration not stated)	Mtb FBA inh 52.3 | Mtb FBA confirm 123.4 | GDH-TPI counter-2 102.6
CCCN(CC(=O)Nc1ccccc1C)C(=O)CCCOc1ccc(Br)cc1	Mtb FBA inh 38 (no result: 3CLpro inhibitor) | Mtb FBA confirm inactive | GDH-TPI counter-2 inactive
CC(C)NC(=O)N(C)C[C@H]1Oc2ncc(-c3ccccc3F)cc2C(=O)N([C@H](C)CO)C[C@@H]1C	none (no result: FadD28 binding, 3CLpro inhibitor, Mtb FBA inh, GDH-TPI counter-1)
Cc1c(O)ccc2c(CC(=O)N[C@@H](Cc3ccc(O)cc3)C(=O)O)cc(=O)oc12	Mtb FBA inh 94.3 | Mtb FBA confirm inactive | GDH-TPI counter-2 inactive | GDH-TPI dose 1.77
O=C(O)C(Oc1ccc2c3c(c(=O)oc2c1)CCC3)c1ccccc1 (configuration not stated)	Mtb FBA inh 69 | Mtb FBA confirm inactive | GDH-TPI counter-2 inactive
CC(=O)Nc1ccc(S(=O)(=O)Nc2cccc(-c3csc(C)n3)c2)cc1	none
